Screening data: PubChem BioAssay, National Center for Advancing Translational Sciences (NCATS)
Rab9 prom act = activators of Rab9 promoter; Potency, µM (top dose mostly 9.22 µM), for inactives: top-dose activation, negative = inhibition, usual class: activators; 320,000 tested, 2.8% active; Huh7 Rab9 promoter-luciferase reporter, luminescence, 24 h; also: % of control where 0% means no effect; nearly all actives have a fitted effect of over 60% in size
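Luciferase signal after 10 min detection reagent at ambient indicates Rab9 promoter upregulation; stably transfected Huh7 cells were treated 24 h with compound in DMSO at 37 °C, 5% CO2.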
uPA generation = cell surface uPA generation inhibition. cell surface uPA generation assay, qHTS. Potency, µM (highest dose often 38.3 µM), without a hit: at the top dose activity change, negative = inhibition, most hits filed as inhibitors. 330,000 tested, 0.31% active. AID 540303; active = well fitted inhibition curve with a large enough effect; inconclusive = small, poorly fitted or top-dose-only effect; inactive = no such curve, though single readings can be large or run the other way; tested in mouse RAW 264.7 cells; also: % is scaled to controls: 0 for no effect and ±100 for the full control effect; nearly all actives have a fitted effect of over 55% in size
ELG1 genotox = genotoxicity induction in ELG1-luciferase HEK293T cells; AID 504466; 330,000 tested, 1.3% active; HEK293T ELG1-luciferase reporter, luminescence, 16 h; Potency, µM (top dose mostly 46 µM), without a hit: at the highest dose activity change, positive = activation, most hits filed as activators; also: % of control where 0% means no effect; nearly all actives have a fitted effect of over 60% in size
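HEK293T cells expressing luciferase-tagged ELG1 were exposed to compound or DMSO vehicle for 16 hr at 37 °C and 5% CO2. Luciferase activity was then measured with ONE-Glo after 30 min at room temperature.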
NPC1 prom act = activates the NPC1 promoter; Huh7 NPC1 promoter luciferase reporter, 24 h; Potency, µM (top dose mostly 9.22 µM), for inactives: at the highest dose activation, actives largely listed as activators; 320,000 tested, 2.4% active; AID 485313; also: % of control where 0% means no effect; nearly all actives have a fitted effect of over 60% in size
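Stable NPC1-promoter luciferase Huh7 line; cpd (DMSO) 24 h, 37 °C, 5% CO2; Amplite luciferase reagent 10 min RT; luminescence readout. qHTS format.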
SMN2 splice up = enhancers of SMN2 splice variant expression. HEK293 SMN2-luciferase splicing reporter, luminescence, 30-36 h. Potency, µM (titrated, usually from 46.1 µM), inactives show at the highest dose activity change, positive = activation, actives largely listed as activators. 210,000 tested, 2.8% active. AID 1458; also: % of control where 0% means no effect; nearly all actives have a fitted effect of over 55% in size
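HEK293 cells carry an SMN2 […]–luciferase reporter in which exon 7 inclusion puts luciferase in frame. Cells were plated 10-12 h before compound addition, then incubated 30-36 h at 37C. ONE-Glo luminescence was read; sodium butyrate at 4.5 mM final served as control.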
FLuc modulator = inhibits or activates purified firefly luciferase, miR-21 counter-screen; P08659; purified FLuc, Km substrates, luminescence inhibition; Potency, µM (highest dose often 57.5 µM), for inactives: at the highest dose activity change, negative = inhibition, actives largely listed as inhibitors; 360,000 tested, 6.9% active;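 also: plate controls were vehicle for no effect and reference inhibitor for full effect; nearly all actives have a fitted effect of over 55% in size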
Target sequence (P08659 whole entry, looked up): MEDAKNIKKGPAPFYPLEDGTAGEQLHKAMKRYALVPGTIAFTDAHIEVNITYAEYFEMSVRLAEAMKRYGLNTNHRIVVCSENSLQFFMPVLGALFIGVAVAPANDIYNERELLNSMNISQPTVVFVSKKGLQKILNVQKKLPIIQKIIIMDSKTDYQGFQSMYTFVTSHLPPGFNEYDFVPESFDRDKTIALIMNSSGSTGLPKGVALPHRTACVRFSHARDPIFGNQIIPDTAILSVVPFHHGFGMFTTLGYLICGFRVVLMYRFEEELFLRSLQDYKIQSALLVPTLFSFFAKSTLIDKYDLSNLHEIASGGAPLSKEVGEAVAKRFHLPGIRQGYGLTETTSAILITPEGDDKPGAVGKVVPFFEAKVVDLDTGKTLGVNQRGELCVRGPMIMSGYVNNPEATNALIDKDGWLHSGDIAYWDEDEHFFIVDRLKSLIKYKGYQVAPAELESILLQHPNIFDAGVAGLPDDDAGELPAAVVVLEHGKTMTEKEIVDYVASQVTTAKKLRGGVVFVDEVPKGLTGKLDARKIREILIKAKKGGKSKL
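Purified P. pyralis luciferase, 10 nM final, with Km-level 10 uM D-luciferin and 10 uM ATP in 50 mM Tris acetate pH 7.5, 10 mM Mg acetate, 0.01% Tween-20, 0.05% BSA; 6-point qHTS titration about 60 µM downward; luminescence read.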
Starred values were filed as active, the others as inactive; ? = inconclusive; · = no result given; [ ] = another dose, or the depositor's remark. This is a sample that favours compounds with a hit; in the whole collection about 7.3% have one here. Unless noted, calls follow the shape of the dose curve; as a rule, active = well fitted curve in the direction sought with a large enough effect; inconclusive = small, poorly fitted or top-dose-only effect, or another doubt; inactive = no such curve, though single readings can be large; an effect the other way counts as inactive or inconclusive. Potency is read from the fitted curve at half-maximal effect.

SMILES	Rab9 prom act	uPA generation	ELG1 genotox	NPC1 prom act	SMN2 splice up	FLuc modulator
Cc1ccccc1C(=O)Nc1ccc(Br)c(C)n1	?	-8%	12µM*	?	80%	24µM*
NC(=O)C1CCN(C(=O)CN(C2CCCCC2)S(=O)(=O)c2ccc(F)cc2)CC1	-1%	0%	1%	1%	·	2%
CN(CC(=O)Nc1ccc(Cl)c(C(F)(F)F)c1)C(=O)CCCNC(=O)c1ccc(Cl)cc1	5%	8.9µM*	-2%	13%	·	19µM*
CC(=O)c1ccc(Nc2ncnc3c2oc2ccccc23)cc1	?	0%	2.1µM*	1.4µM*	1.6µM*	?
Cc1cc2nc(-c3ccc[nH]c3=O)n(Cc3cccc(F)c3)c2cc1C	1%[1.84 µM]	-1%	7%	1%	·	?
Cc1nn(-c2ccccc2)c2sc(C(=O)OC3CCOC3=O)cc12 (stereo not given)	-1%	-2%	2%	3%	9%	15µM*
Cc1c(C#N)c(NC(=O)CCl)n(Cc2cccs2)c1C	-40%	5µM*	-10%	-35%	-103%	5%
COc1ccc(C(=O)NNC2=CC(=O)CC(C)(C)C2)cc1	-1%	0%	3%	-11%	-7%[1.84 µM]	2%
Clc1ccc(N=NN2CCOCC2)cc1	21%	1%	?	18%	·	17µM*
C/C(=N/OC(=O)C1CC1)c1cc(-c2ccc(Cl)cc2)no1	2.8µM*	4%	?	?	·	5.4µM*
COCCNC(=O)Cn1c(=O)n(CCCCCC(=O)NCc2ccccc2Cl)c(=O)c2sccc21	·	·	·	·	-2%	-1%
COC(=O)C1C(=O)c2c([nH]c(C(=O)OC3CCCC3C)c2C)CC1C (stereo not given)	1.4µM*	?	4.6µM*	1.6µM*	11µM*	2.4µM*
O=C(NC(=S)Nc1nc2ccccc2s1)c1ccco1	?	-8%	?	?	11µM*	1.5µM*
O=C(Nc1ccc2cn[nH]c2c1)c1ccccc1F	2µM*	-4%	?	2.2µM*	11µM*	9.5µM*
O=C(Nc1ccc(-c2nc3cccnc3s2)cc1)c1cccnc1Cl	0.79µM*	0%	0.82µM*	0.32µM*	·	1.7µM*
Cc1ccc(-c2cc(-c3nnc(SCC(=O)NC(C)C(C)C)n3N)c3ccccc3n2)cc1 (stereo not given)	0%	·	0%	0%	-3%	8.5µM*
CCCC(=O)Nc1ccc(C2C(=O)c3ccccc3C2=O)cc1	3.5µM*	-3%	20%	1.6µM*	·	1.1µM*
Cc1ccc(C(=O)NCC(=O)NC2CCCC2)cc1	0%	0%	1%	0%	23%	3%
CN(C)c1ccc(C(=O)OCC(=O)Nc2ccc(N3CCOCC3)cc2)cc1	4%	-26%	?	0%	·	5%
CCOC(=O)c1c(C)c(-c2ccccc2)n(CC(=O)NCc2ccccc2)c1C	·	·	·	·	2%	-5%
CCOc1ccc(CCNC(=O)c2cc3cc4ccc(OC)cc4nc3s2)cc1OCC	·	·	·	·	5%	2%
CCOC(=O)c1c(C)[nH]c(C)c1S(=O)(=O)N1CCCC(C(=O)N2CCN(c3cccc(Cl)c3)CC2)C1 (stereo not given)	·	·	·	·	·	7%
COc1cccc(NC(=O)C(=O)c2cn(CC(=O)N3CCCC3)c3ccccc23)c1	18%	-21%	-4%	15%	·	5.4µM*
COC(=O)c1ccc(Cn2nnc3sc4c(c3c2=O)CCCC4)cc1	·	·	·	·	7%	-1%
CN(C)/C=N/c1c(C#N)cnn1-c1nc2ccccc2s1	0.13µM*	2%	13%	0.11µM*	-10%	-8%
SMILES	Rab9 prom act	uPA generation	ELG1 genotox	NPC1 prom act	SMN2 splice up	FLuc modulator
COc1cc(/C=C2\NC(=S)NC2=O)ccc1OCc1cccc(C(=O)O)c1	17%	9%	21µM*	19%	·	0.38µM*
COCCCNC(=O)c1ccc(Cn2c(=O)c3ccccc3n(Cc3c(C)cc(C)cc3C)c2=O)cc1	·	·	·	·	-1%	1%
Cc1ccc(CNC(=O)c2c(O)nc3ccccn3c2=O)cc1	·	·	·	·	-6%	-3%
CCOc1ccc(-n2c(SCc3ccccc3)nc3c([nH]c4ccccc43)c2=O)cc1	·	·	·	·	·	-1%
Cc1ccc(C(=O)NCCc2csc(-c3cccc(F)c3)n2)cc1C	·	·	·	·	·	19µM*
CCOC(=O)c1ccc(NC2SC(=O)N(Cc3cccc(C(=O)O)c3)C2=O)cc1 (stereo not given)	·	·	·	·	?	24µM*
COc1ccc(-c2cc(C(=O)NCC(C)C)no2)cc1	0.71µM*	·	2.6µM*	1.4µM*	11µM*	2.4µM*
Cc1c(-c2nc(-c3cccnc3)no2)cccc1[N+](=O)[O-]	16%	1%	?	30%	21%	?
COc1ccc(-c2nc(Cn3c(SCc4ccccc4F)nc4ccncc43)c(C)o2)cc1	12%	2%	?	4%	-13%	-14%
O=C(CSc1nc(=O)n(Cc2ccco2)c2c1CCC2)Nc1ccccc1C(F)(F)F	·	·	·	·	·	-5%
CCOc1ccc(/C=C/C(=O)c2ccccc2)cc1	0.79µM*	-16%	?	1.1µM*	·	0.15µM*
CCCc1cc2c(OC(=O)CC)c(-c3ccc(C(=O)OCC)o3)c(=O)oc2cc1OC	-6%	0%	0%	2%	9%	24µM*
O=C(COCc1cc(-c2ccc(F)cc2)on1)Nc1cccc(C(F)(F)F)c1	·	·	·	·	11%	-23%
Cc1cc(C)c2c(=O)n(CC(=O)Nc3ccc(Cl)cc3)sc2n1	2%	-1%	0%	-1%	·	7.6µM*
Cc1ccccc1Nc1nc(N)c2ccccc2n1	0.5µM*	-15%	?	0.71µM*	3.5µM*	1.7µM*
CCc1ccc(NC(=O)C2CCN(c3ccc(Sc4ccc(C)cc4)nn3)CC2)cc1	·	·	·	·	-18%	-1%
O=C(O)c1cc2c(cc1S(=O)(=O)O)[C@H]1[C@@H](C3[C@H]2[C@@]2(Cl)C(Cl)=C(Cl)C3(Cl)C2(Cl)Cl)[C@]2(Cl)C(Cl)=C(Cl)C1(Cl)C2(Cl)Cl (stereo not given in full)	·	·	·	·	-4%[9.22 µM]	·
COc1cccc(N2CCN(C(=O)CN3CCSc4ccccc43)CC2)c1	·	·	·	·	·	4%
CCCN(CC1CC1)C(=O)CCc1nnc(C(OC)c2ccccc2)o1 (stereo not given)	-6%	19%	1%	-2%	·	-12%
Cc1cccn2c(=O)cc(COc3cccc(NC(=O)Nc4cccc(Cl)c4)c3)nc12	·	·	·	·	·	3%
Cc1ccc(-c2cn3c(n2)SCC3)cc1	2µM*	-2%	-7%	2.2µM*	11µM*	?
CN=c1scc(C)n1/N=C/c1cc(Br)c(O)c(Br)c1	-2%	6%	0%	-4%	-15%	11µM*
CCc1ccc(NC(=O)CN2C(=O)c3cccc4cccc2c34)cc1	·	·	·	·	-10%	4%
CCC(=O)Nc1cccc(NC(=O)COc2ccc(OC)cc2)c1	-1%	1%	?	-2%	15%	15µM*
CCOc1cc(S(=O)(=O)n2ccnc2)ccc1Cl	-4%	4%	2%	0%	-2%	-16%
CCN(c1ccccc1)S(=O)(=O)c1ccc(NC(=O)c2cc(=O)c3cc(C)ccc3o2)cc1	·	·	·	·	-4%	0%
